{"source": "PubChem BioAssay (NCI)", "note": "About 83,000 compounds went through this panel and 20% of them were active in at least one assay; those are over-represented in the sample as a whole.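 Method: cells in 96-well plates; compound added at one concentration; 48 h incubation; percent growth measured; values under 10 scored active.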 Calls of active or inactive are those of the source.", "data": [{"system": "UO-31 renal", "test": "NCI-60 one-dose screen, 48 h (100 = growth as untreated, 0 = no growth, -100 = all killed)", "conditions": "10 µM unless noted", "values": [{"compound": "Nc1ccc(C2=Nc3cccc4cccc(c34)S2)cc1", "growth": "60.4% (inactive)"}, {"compound": "COc1cc2c(cc1OCCCOc1ccc(-c3cc4ccccc4c4ccccc34)cc1)N=C[C@@H]1CCCN1C2=O", "growth": "-59.3% (active)"}, {"compound": "O=C(CCc1nnc(Cn2ccnc2)o1)c1nc2ccccc2[nH]1", "growth": "92% (inactive)"}, {"compound": "O=C(COC(=O)[C@H](C[Se][Se]C[C@H](NC(=O)c1ccc(Br)cc1F)C(=O)OCC(=O)c1ccc(F)cc1)NC(=O)c1ccc(Br)cc1F)c1ccc(F)cc1", "growth": "-100% (active)"}, {"compound": "COc1ccc2[nH]cc(/C=C3/C(=O)Nc4ccc(Cl)cc43)c2c1", "growth": "65.7% (inactive)"}, {"compound": "Cc1cccc(Cl)c1NC(=O)c1ccc2nc(NC(=O)NC3CC(C)(C)NC(C)(C)C3)sc2c1", "growth": "88.7% (inactive)"}, {"compound": "NNC(=O)C1CC2c3ccccc3C1c1ccccc12", "note": "(centres undefined)", "growth": "93.8% (inactive)"}, {"compound": "Cn1[nH]cc(/C=N/C(N)=O)c1=O", "growth": "106% (inactive)"}, {"compound": "COc1ccc2[nH]c(-c3ccccc3)cc2c1", "growth": "75.1% (inactive)"}, {"compound": "CCCCn1c(Cc2ccc(Cl)cc2)nc2cc(OC)c(OC)cc2c1=O", "growth": "54.4% (inactive)"}, {"compound": "c1coc([C@@H]2C[C@@H]3Cc4ccc5ccccc5c4N2O3)c1", "growth": "75% (inactive)"}, {"compound": "CC(O)c1nc2c(c(=O)n(C)c(=O)n2C)n1C", "note": "(centres undefined)", "growth": "91.1% (inactive)"}, {"compound": "Nc1ccccc1-c1ccc([N+](=O)[O-])cc1", "growth": "43.3% (inactive)"}, {"compound": "C=C(C[C@](O)(C(=O)/C=C/c1ccc(Cl)cc1)C(=O)OC)c1ccccc1", "growth": "52.6% (inactive)"}, {"compound": "N#Cc1ccc(NC(=O)Nc2ccc(Oc3ccc(NC(=O)Nc4ccc(C#N)cc4)cc3)cc2)cc1", "growth": "-25.7% (active)"}, {"compound": "Oc1ccc(Cc2ccc(O)c(C3CC(c4ccc(Cl)cc4)=NN3)c2)cc1C1CC(c2ccc(Cl)cc2)=NN1", "note": "(centres undefined)", "growth": "-22.4% (active)"}, {"compound": "CCC1=C(c2ccc(OC)cc2)C(C)Oc2cc(OC(C)=O)ccc21", "note": "(centres undefined)", "growth": "88.6% (inactive)"}, {"compound": "COc1ccc(/C=N\\Nc2ccc([N+](=O)[O-])cn2)cc1OC", "growth": "-11.9% (active)"}, {"compound": "COc1ncc(-c2ccc3nccc(C#CCN4CCN(S(C)(=O)=O)CC4)c3c2)cc1NS(=O)(=O)c1ccc(F)cc1F", "growth": "5.46% (active)"}, {"compound": "O=C(Nc1ccc(Cl)cc1)Nc1ccc(Nc2nncc3ccccc23)cc1", "growth": "19% (inactive)"}, {"compound": "Cc1cc(NC(=O)c2ccc(N)cc2)ccc1N=Nc1ccc2c(O)c(N=Nc3ccc(Cl)c(S(=O)(=O)O)c3)c(S(=O)(=O)O)cc2c1", "growth": "79.5% (inactive)"}, {"compound": "CCC(CCC(C)C1CCC2C3CC=C4CC(O)CCC4(C)C3CCC12C)C(C)C", "note": "(centres undefined) (tested in a mixture with another compound)", "growth": "93.6% (inactive)"}, {"compound": "CCN1CCN(c2cc(-c3cn[nH]c3-c3cc(C)cc(OC)c3)nc(-c3cccnc3)n2)CC1", "growth": "45.8% (inactive)"}, {"compound": "Cc1ccc(NC(=O)Nc2ccc(-c3cccnc3)cc2N2CCC(CO)CC2)cc1", "growth": "81.2% (inactive)"}, {"compound": "Cc1c(C(N)=O)sc2ncn(CC(=O)Nc3ccc(Cl)cc3)c(=O)c12", "growth": "160% (inactive)"}, {"compound": "COc1cc(/C=C/c2nnc(-c3cc(-c4ccccc4)n[nH]3)o2)cc(OC)c1OC", "growth": "80% (inactive)"}, {"compound": "N#Cc1cnc2cc(OC[C@H](O)CO)c(NC(=O)CC3CSSC3)cc2c1Nc1ccc(OCc2cccc(F)c2)c(Cl)c1", "growth": "47.6% (inactive)"}, {"compound": "COc1ccc(/C=N/NC(=O)c2ccc(S(C)(=O)=O)cc2)cc1OC", "growth": "90.8% (inactive)"}, {"compound": "O=C1OC(c2ccc(-c3ccccc3)cc2)=C/C1=C/c1cccs1", "growth": "82.9% (inactive)"}, {"compound": "CCOC(=O)C1=C(C)N2C(=NC3=C(CCC/C3=C\\c3ccc(Cl)cc3)C2c2ccc(Cl)cc2)S1", "note": "(centres undefined)", "growth": "53.9% (inactive)"}, {"compound": "COc1cc(C2C=C(c3ccc(C)cc3)Nc3nc(SC)[nH]c(=O)c32)ccc1Oc1ccnc2cc(Cl)ccc12", "note": "(centres undefined)", "growth": "57.8% (inactive)"}, {"compound": "Oc1ccccc1C=Nc1ccccc1N=Cc1ccccc1O.[Cu+2]", "growth": "24% (inactive)"}, {"compound": "CN(CC(=O)N(Cc1ccc(C2CCCCC2)cc1)c1ccc(C(=O)O)cc1)S(=O)(=O)c1c(F)c(F)c(F)c(F)c1F", "growth": "81.2% (inactive)"}, {"compound": "Cc1cc(C(C)(C)c2cc(C)c(O)c(CN(C)C)c2)cc(CN(C)C)c1O", "growth": "59.4% (inactive)"}, {"compound": "O=C1CCCN1C1CCN(Cc2cc3ccccc3[nH]c2=O)c2ccccc21", "note": "(centres undefined)", "growth": "52.5% (inactive)"}, {"compound": "CCOC(=O)/C=C(/C)Sc1cc(O)c2ccccc2c1O", "growth": "-5.64% (active)"}, {"compound": "COc1ccc(-c2cc(Cc3cccs3)c(=O)n(Cn3cncn3)n2)cc1", "growth": "86.4% (inactive)"}]}, {"system": "TK-10 renal", "test": "NCI-60 one-dose screen, 48 h (100 = growth as untreated, 0 = no growth, -100 = all killed)", "conditions": "10 µM unless noted", "values": [{"compound": "Nc1ccc(C2=Nc3cccc4cccc(c34)S2)cc1", "growth": "88.3% (inactive)"}, {"compound": "COc1cc2c(cc1OCCCOc1ccc(-c3cc4ccccc4c4ccccc34)cc1)N=C[C@@H]1CCCN1C2=O", "growth": "-75.6% (active)"}, {"compound": "O=C(CCc1nnc(Cn2ccnc2)o1)c1nc2ccccc2[nH]1", "growth": "110% (inactive)"}, {"compound": "O=C(COC(=O)[C@H](C[Se][Se]C[C@H](NC(=O)c1ccc(Br)cc1F)C(=O)OCC(=O)c1ccc(F)cc1)NC(=O)c1ccc(Br)cc1F)c1ccc(F)cc1", "growth": "-97.6% (active)"}, {"compound": "COc1ccc2[nH]cc(/C=C3/C(=O)Nc4ccc(Cl)cc43)c2c1", "growth": "22.2% (inactive)"}, {"compound": "Cc1cccc(Cl)c1NC(=O)c1ccc2nc(NC(=O)NC3CC(C)(C)NC(C)(C)C3)sc2c1", "growth": "80.2% (inactive)"}, {"compound": "NNC(=O)C1CC2c3ccccc3C1c1ccccc12", "note": "(centres undefined)", "growth": "97.5% (inactive)"}, {"compound": "Cn1[nH]cc(/C=N/C(N)=O)c1=O", "growth": "109% (inactive)"}, {"compound": "COc1ccc2[nH]c(-c3ccccc3)cc2c1", "growth": "156% (inactive)"}, {"compound": "CCCCn1c(Cc2ccc(Cl)cc2)nc2cc(OC)c(OC)cc2c1=O", "growth": "102% (inactive)"}, {"compound": "c1coc([C@@H]2C[C@@H]3Cc4ccc5ccccc5c4N2O3)c1", "growth": "88.6% (inactive)"}, {"compound": "CC(O)c1nc2c(c(=O)n(C)c(=O)n2C)n1C", "note": "(centres undefined)", "growth": "113% (inactive)"}, {"compound": "Nc1ccccc1-c1ccc([N+](=O)[O-])cc1", "growth": "72.7% (inactive)"}, {"compound": "C=C(C[C@](O)(C(=O)/C=C/c1ccc(Cl)cc1)C(=O)OC)c1ccccc1", "growth": "64.6% (inactive)"}, {"compound": "N#Cc1ccc(NC(=O)Nc2ccc(Oc3ccc(NC(=O)Nc4ccc(C#N)cc4)cc3)cc2)cc1", "growth": "37.9% (inactive)"}, {"compound": "Oc1ccc(Cc2ccc(O)c(C3CC(c4ccc(Cl)cc4)=NN3)c2)cc1C1CC(c2ccc(Cl)cc2)=NN1", "note": "(centres undefined)", "growth": "21% (inactive)"}, {"compound": "CCC1=C(c2ccc(OC)cc2)C(C)Oc2cc(OC(C)=O)ccc21", "note": "(centres undefined)", "growth": "98.6% (inactive)"}, {"compound": "COc1ccc(/C=N\\Nc2ccc([N+](=O)[O-])cn2)cc1OC", "growth": "-63.4% (active)"}, {"compound": "COc1ncc(-c2ccc3nccc(C#CCN4CCN(S(C)(=O)=O)CC4)c3c2)cc1NS(=O)(=O)c1ccc(F)cc1F", "growth": "12% (inactive)"}, {"compound": "O=C(Nc1ccc(Cl)cc1)Nc1ccc(Nc2nncc3ccccc23)cc1", "growth": "32% (inactive)"}, {"compound": "Cc1cc(NC(=O)c2ccc(N)cc2)ccc1N=Nc1ccc2c(O)c(N=Nc3ccc(Cl)c(S(=O)(=O)O)c3)c(S(=O)(=O)O)cc2c1", "growth": "73% (inactive)"}, {"compound": "CCC(CCC(C)C1CCC2C3CC=C4CC(O)CCC4(C)C3CCC12C)C(C)C", "note": "(centres undefined) (tested in a mixture with another compound)", "growth": "139% (inactive)"}, {"compound": "CCN1CCN(c2cc(-c3cn[nH]c3-c3cc(C)cc(OC)c3)nc(-c3cccnc3)n2)CC1", "growth": "105% (inactive)"}, {"compound": "Cc1ccc(NC(=O)Nc2ccc(-c3cccnc3)cc2N2CCC(CO)CC2)cc1", "growth": "16.5% (inactive)"}, {"compound": "Cc1c(C(N)=O)sc2ncn(CC(=O)Nc3ccc(Cl)cc3)c(=O)c12", "growth": "128% (inactive)"}, {"compound": "COc1cc(/C=C/c2nnc(-c3cc(-c4ccccc4)n[nH]3)o2)cc(OC)c1OC", "growth": "123% (inactive)"}, {"compound": "N#Cc1cnc2cc(OC[C@H](O)CO)c(NC(=O)CC3CSSC3)cc2c1Nc1ccc(OCc2cccc(F)c2)c(Cl)c1", "growth": "-70.5% (active)"}, {"compound": "COc1ccc(/C=N/NC(=O)c2ccc(S(C)(=O)=O)cc2)cc1OC", "growth": "96.9% (inactive)"}, {"compound": "O=C1OC(c2ccc(-c3ccccc3)cc2)=C/C1=C/c1cccs1", "growth": "86.8% (inactive)"}, {"compound": "CCOC(=O)C1=C(C)N2C(=NC3=C(CCC/C3=C\\c3ccc(Cl)cc3)C2c2ccc(Cl)cc2)S1", "note": "(centres undefined)", "growth": "58.2% (inactive)"}, {"compound": "COc1cc(C2C=C(c3ccc(C)cc3)Nc3nc(SC)[nH]c(=O)c32)ccc1Oc1ccnc2cc(Cl)ccc12", "note": "(centres undefined)", "growth": "78.2% (inactive)"}, {"compound": "Oc1ccccc1C=Nc1ccccc1N=Cc1ccccc1O.[Cu+2]", "growth": "84.1% (inactive)"}, {"compound": "CN(CC(=O)N(Cc1ccc(C2CCCCC2)cc1)c1ccc(C(=O)O)cc1)S(=O)(=O)c1c(F)c(F)c(F)c(F)c1F", "growth": "102% (inactive)"}, {"compound": "Cc1cc(C(C)(C)c2cc(C)c(O)c(CN(C)C)c2)cc(CN(C)C)c1O", "growth": "94.2% (inactive)"}, {"compound": "O=C1CCCN1C1CCN(Cc2cc3ccccc3[nH]c2=O)c2ccccc21", "note": "(centres undefined)", "growth": "93.3% (inactive)"}, {"compound": "CCOC(=O)/C=C(/C)Sc1cc(O)c2ccccc2c1O", "growth": "105% (inactive)"}, {"compound": "COc1ccc(-c2cc(Cc3cccs3)c(=O)n(Cn3cncn3)n2)cc1", "growth": "113% (inactive)"}]}]}
